Measurements published in PubChem BioAssay (EPA / NIEHS).
Values joined by “and” are separate entries in the source; they are usually repeats but may differ in a detail not shown here. Equal values may be shown once. Records with an inconclusive call do not appear. The source holds several records for some structures; these can differ, active in one and inactive in another. Active and inactive are the calls of the source. The calls were made as follows, unless noted: active = hit-call score of the fitted dose curve at least 0.9, where 1 is the maximum; inconclusive = response in the unintended direction; inactive = score below 0.9.

Legend:
[1] = read-out: Cytochrome P450 2B6 (Homo sapiens) (UniProt P20813); assay: CLD_CYP2B6_6hr: CellzDirect (CLD) Gene Expression Assay for xenobiotic metabolism (CYP2B6) at 6 hours (AID 2283677);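 also: actives raise CYP2B6 transcript above DMSO baseline so AC50 marks an inducer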
Method in brief: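 CYP2B6 transcript levels, read by chemiluminescent qNPA, were fitted for increase versus DMSO baseline; cultured human liver hepatocytes from two donor preparations were harvested 6 h after exposure to test chemicals at multiple concentrations.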

[2] = CCTE_Padilla_ZF_144hpf_TERATOSCORE: (Legacy) CCTE's 144 Hour Post-fertilization zebrafish Assay Teratoscore, Padilla Lab (AID 2283679; active = hit-call score of the fitted dose curve at least 0.9, where 1 is the maximum; inactive = score below 0.9;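 as to AC50: zebrafish embryos with chorions exposed by immersion from 6-8 hpf to 5 dpf with daily renewal; teratogenicity score from eye scoring of death hatching and malformations at 144 hpf; higher score means more developmental defects relative to DMSO baseline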)
Method in brief: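 Larvae scored by eye at 144 hpf for death, hatching and malformations after a day in clean Hanks'. Before that, daily-renewed exposure at 80 uM (0.4% DMSO, 26C) from roughly 6-8 hpf through 5 dpf, 4 embryos per chemical.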

[3] = read-out: xenobiotic metabolism (CYP1A2), CYP1A2 (gene 1544); assay: CLD_CYP1A2_24hr: CellzDirect (CLD) Gene Expression Assay for xenobiotic metabolism (CYP1A2) at 24 hours (AID 2283683)
Method in brief: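 CYP1A2 mRNA induction measured by quantitative nuclease protection (chemiluminescent) in human primary hepatocytes 24 h after multi-concentration chemical dosing with daily fresh solutions. DMSO (0.2%) baseline; positive-direction fitting; morphology-based cytotoxicity noted.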

[4] = read-out: ABC Transporter (ABCB1), ABCB1 (gene 5243); assay: CLD_ABCB1_24hr: CellzDirect (CLD) Gene Expression Assay for ABC Transporter (ABCB1) at 24 hours (AID 2283684)
Method in brief: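 ABCB1 mRNA induction versus 0.2% DMSO vehicle was read by qNPA chemiluminescence at 24 h. Cultured human hepatocytes from two donor preparations received daily fresh dosing, and phase-contrast cytotoxicity calls were annotated alongside the data.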

[5] = read-out: Cytochrome P450 2B6 (Homo sapiens) (UniProt P20813); assay: CLD_CYP2B6_24hr: CellzDirect (CLD) Gene Expression Assay for xenobiotic metabolism (CYP2B6) at 24 hours (AID 2283686)
Method in brief: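 qNPA chemiluminescent measurement of mRNA at 24 hours in human primary hepatocyte cultures from two donor preparations, with daily fresh dosing and 0.2% DMSO vehicle as baseline. Morphology-based cytotoxicity flagged yes/no.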

[6] = read-out: organic anion transporter (SLCO1B1), SLCO1B1 (gene 10599); assay: CLD_SLCO1B1_24hr: CellzDirect (CLD) Gene Expression Assay for organic anion transporter (SLCO1B1) at 24 hours (AID 2283690)
Method in brief: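 SLCO1B1 mRNA induction read at 24 h by quantitative nuclease protection assay (chemiluminescence), analyzed against DMSO baseline. Human hepatocyte cultures from separate donors received fresh dosing solutions daily; vehicle 0.2% DMSO; cytotoxicity flagged by phase-contrast morphology.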

[7] = read-out: Glyceraldehyde-3-phosphate dehydrogenase (Homo sapiens) (UniProt P04406); assay: CLD_GAPDH_24hr: CellzDirect (CLD) Gene Expression Assay for Baseline Control (Glyceraldehyde 3-phosphate dehydrogenase) at 24 hours (AID 2283692)
Method in brief: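 GAPDH baseline-control readout: qNPA chemiluminescent mRNA signal in human primary hepatocytes harvested 24 h after daily dosing, normalised to 0.2% DMSO with positive fitting direction; cytotoxicity annotated by phase-contrast morphology.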

[8] = read-out: sulfotransferase (SULT2A), SULT2A1 (gene 6822); assay: CLD_SULT2A_24hr: CellzDirect (CLD) Gene Expression Assay for sulfotransferase (SULT2A) at 24 hours (AID 2283694);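 as to AC50: potency for increased SULT2A1 mRNA level as induction over DMSO baseline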
Method in brief: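 mRNA is measured by qNPA: probe hybridisation, S1 nuclease digestion, chemiluminescence, in lysates from human primary hepatocytes harvested 24 h after daily dosing. Vehicle was 0.2% DMSO. Phase-contrast microscopy flagged cytotoxicity (yes/no).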

[9] = read-out: alkyl and aryl transferase (GSTA2), GSTA2 (gene 2939); assay: CLD_GSTA2_24hr: CellzDirect (CLD) Gene Expression Assay for alkyl and aryl transferase (GSTA2) at 24 hours (AID 2283693)
Method in brief: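 GSTA2 transcript levels were quantified by quantitative nuclease protection assay in primary human hepatocytes 24 h after daily dosing with fresh solutions at multiple concentrations; 0.2% DMSO vehicle as baseline, cytotoxicity flagged morphologically.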

[10] = read-out: Cytochrome P450 3A4 (Homo sapiens) (UniProt P08684); assay: CLD_CYP3A4_24hr: CellzDirect (CLD) Gene Expression Assay for xenobiotic metabolism (CYP3A4) at 24 hours (AID 2283689)
Method in brief: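 CYP3A4 mRNA induction read by quantitative nuclease protection (chemiluminescence) 24 hr after dosing. Cultured human hepatocytes (two donor preparations) treated daily, vehicle 0.2% DMSO; phase-contrast morphology annotates cytotoxicity.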

Measured: AC50

Chain of Glyceraldehyde-3-phosphate dehydrogenase (Homo sapiens) (P04406 whole entry, looked up): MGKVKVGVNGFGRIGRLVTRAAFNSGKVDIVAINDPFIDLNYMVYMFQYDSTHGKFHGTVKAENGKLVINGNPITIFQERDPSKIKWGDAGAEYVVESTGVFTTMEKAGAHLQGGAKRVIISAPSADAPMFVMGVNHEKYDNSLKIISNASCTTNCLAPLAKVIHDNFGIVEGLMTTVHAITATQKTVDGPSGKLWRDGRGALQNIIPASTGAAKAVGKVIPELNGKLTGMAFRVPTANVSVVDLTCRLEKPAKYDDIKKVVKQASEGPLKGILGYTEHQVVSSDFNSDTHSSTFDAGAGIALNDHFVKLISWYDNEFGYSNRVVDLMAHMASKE
Chain of Cytochrome P450 3A4 (Homo sapiens) (P08684 whole entry, looked up): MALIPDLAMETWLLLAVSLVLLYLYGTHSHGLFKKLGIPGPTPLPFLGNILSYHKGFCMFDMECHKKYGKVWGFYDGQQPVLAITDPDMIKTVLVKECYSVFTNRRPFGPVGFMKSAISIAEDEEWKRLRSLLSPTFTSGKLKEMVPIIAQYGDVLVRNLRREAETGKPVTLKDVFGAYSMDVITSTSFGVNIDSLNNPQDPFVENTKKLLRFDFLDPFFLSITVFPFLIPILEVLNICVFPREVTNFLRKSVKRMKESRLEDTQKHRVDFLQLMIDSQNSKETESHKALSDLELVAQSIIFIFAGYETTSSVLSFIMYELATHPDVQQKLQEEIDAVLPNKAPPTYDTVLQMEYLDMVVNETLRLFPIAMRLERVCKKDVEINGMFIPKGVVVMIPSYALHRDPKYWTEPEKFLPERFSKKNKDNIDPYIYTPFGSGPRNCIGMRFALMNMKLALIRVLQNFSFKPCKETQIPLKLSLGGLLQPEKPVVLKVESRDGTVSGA

COC(=O)C=C(C)OP(=O)(OC)OC
active: [2] 48.1 µM
not listed: [9] | [10]
inactive: all other assays above

C=CCC1=C(C)C(OC(=O)C2C(C=C(C)C)C2(C)C)CC1=O (stereo not drawn)
active: [2] 1.54 µM and 8.75 µM
not listed: [1] | [8] | [10]
inactive: all other assays above

CCOC(=O)CC(SP(=S)(OC)OC)C(=O)OCC (stereo not drawn)
inactive: [4] | [5] | [6] | [9] | [8]
active: [2] 27.3 µM | [3] 8.3 µM

CC(C)C1(C)N=C(c2nc3ccccc3cc2C(=O)O)NC1=O (stereo not drawn)
not listed: [4] | [8] | [10]
inactive: all other assays above

CC1COC(Cn2cncn2)(c2ccc(Oc3ccc(Cl)cc3)cc2Cl)O1 (stereo not drawn)
active: [2] 5.5 µM | [3] 0.729 µM | [5] 0.000442 µM
not listed: [7] | [10]
inactive: all other assays above

COC(=O)N(OC)c1ccccc1COc1ccn(-c2ccc(Cl)cc2)n1
inactive: [4] | [5] | [6] | [9] | [8]
active: [2] 0.192 µM | [3] 0.545 µM

COc1nc(C)nc(NC(=O)NS(=O)(=O)c2ccccc2CCC(F)(F)F)n1
inactive: [2] | [3] | [4] | [6] | [7] | [9] | [8]
active: [3] 1.7 µM and 11 µM | [5] 3.4 µM and 5.71 µM and 908 nM

O=C(O)c1nc(Cl)ccc1Cl
active: [3] 9.48 µM
inactive: [2] | [3] | [5] | [6] | [9] | [8]

COc1nc(C)nc(NC(=O)NS(=O)(=O)c2ccccc2Cl)n1
not listed: [1] | [10]
inactive: all other assays above

Cc1c(F)c(F)c(COC(=O)C2C(/C=C(\Cl)C(F)(F)F)C2(C)C)c(F)c1F (stereo not drawn)
active: [1] 20 µM | [2] 0.00676 µM | [5] 20 µM
inactive: [3] | [4] | [6] | [9]

CCCCNC(=O)OCC#CI
active: [2] 0.664 µM
not listed: [1] | [6] | [10]
inactive: all other assays above

CC1=C(C(=O)Nc2ccccc2)SCCO1
active: [1] 15.2 µM | [2] 6.4 µM | [3] 15.1 µM | [5] 6 µM

CCCCOC(=O)c1ccccc1C(=O)OCCCC
active: [2] 1.83 µM | [3] 4.9 µM and 20 µM | [5] 5.33 µM
inactive: [4] | [5] | [10] | [7] | [9] | [8]

Oc1ccccc1-c1ccccc1
inactive: [1] | [6] | [7] | [9]
active: [2] 53.4 µM | [3] 20 µM | [5] 6.24 µM

CCCCNC(=O)n1c(NC(=O)OC)nc2ccccc21
inactive: [4] | [5] | [7] | [9]
active: [2] 1.29 µM | [3] 4.66 µM

CCON=C(CC)C1=C(O)CC(c2c(C)cc(C)cc2C)CC1=O (stereo not drawn)
active: [2] 64.2 µM
not listed: [1] | [9] | [10]
inactive: all other assays above

COc1nc(NC(C)C)nc(NC(C)C)n1
inactive: [2] | [4] | [5]
active: [3] 3.61 µM

CCNc1nc(Cl)nc(NCC)n1
inactive: [2] | [4] | [6] | [9] | [8]
active: [3] 5.26 µM | [5] 9.74 µM

CNC(=O)ON=CC(C)(C)SC
active: [2] 65.3 µM
not listed: [7] | [8] | [10]
inactive: all other assays above

COC(=O)C(C)Oc1ccc(Oc2ccc(Cl)cc2Cl)cc1 (stereo not drawn)
inactive: [3] | [4] | [5] | [6] | [7] | [9] | [8]
active: [2] 5.23 µM | [5] 20 µM and 34.6 µM

C#CCOS(=O)OC1CCCCC1Oc1ccc(C(C)(C)C)cc1 (stereo not drawn)
inactive: [4] | [6] | [9] | [8]
active: [2] 0.22 µM | [3] 3.11 µM | [5] 3.2 µM

CCCCC(CC)COC(=O)c1ccccc1C(=O)OCC(CC)CCCC (stereo not drawn)
not listed: [1] | [6] | [10]
inactive: all other assays above

CCc1nn(C)c(C(=O)NCc2ccc(C(C)(C)C)cc2)c1Cl
active: [2] 0.164 µM | [8] 3.71 µM
inactive: [3] | [4] | [5] | [6] | [9]
